Reference: PubChem BioAssay (Tox21)
Results filed as inconclusive are left out. Where a call stands in place of a potency, no number is given. Unmarked numbers belong to inactive results. Activity calls are given as the source filed them. Unless noted, the call rests on the fitted dose curve.

Key:
[1] = qHTS assay to identify small molecule antagonists of the vitamin D receptor (VDR) signaling pathway - cell viability counter screen (AID 743225; active means well fitted curve in the direction sought with a large enough effect in the repeat runs; an effect the other way counts as inactive or inconclusive; further: nearly all actives have a fitted effect of over 50% in size); conditions: VDR-bla HEK293T viability, CellTiter-Glo luminescence, 16 h; series mostly up to 61 µM
Procedure, shortened: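 VDR-UAS-bla HEK 293T cells were plated and incubated 4 h at 37C, then dosed with compound plus 3 nM (final) 1-alpha,25-dihydroxyvitamin D3 for 16 h. After the 2 h beta-lactamase read, viability in the same wells was read as CellTiter-Glo luminescence after 30 min at room temperature.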

[2] = qHTS assay to identify small molecule agonists of the NFkB signaling pathway - cell viability counter screen (AID 1159515); conditions: NFkB-bla ME-180 viability, CellTiter-Glo luminescence, 5 h; series mostly up to 61 µM; further: nearly all actives have a fitted effect of over 55% in size
Procedure, shortened: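 Read by CellTiter-Glo luminescence (30 min, room temperature) in the wells also used for the beta-lactamase FRET read. ME-180 NFkB-bla cells at 2,000 per well were plated overnight, then exposed to compound for 5 hr at 37 C.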

[3] = qHTS assay to identify small molecule agonists of the endoplasmic reticulum stress response signaling pathway (AID 1159516; active means well fitted activation curve with a large enough effect in the signal ratio in the repeat runs, not every such curve was filed as active; the % refers to the signal ratio); conditions: ESRE-bla HeLa, ER stress beta-lactamase reporter, 5 h; series mostly up to 61 µM
Procedure, shortened: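 Ratiometric FRET readout (405 nm excitation; 460 and 530 nm emission) of a beta-lactamase gene driven by the ER stress response element, after 2 hr substrate loading. HeLa ESRE-bla cells were seeded overnight and treated with compounds for only 5 hr at 37 C.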

[4] = qHTS assay to identify small molecule agonists of the endoplasmic reticulum stress response signaling pathway - cell viability counter screen (AID 1159517); conditions: ESRE-bla HeLa viability, CellTiter-Glo luminescence, 5 h; series mostly up to 61 µM; further: nearly all actives have a fitted effect of over 50% in size
Procedure, shortened: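 Cpd-treated ESRE-bla HeLa (5 hr, 37 C) → LiveBLAzer 2 hr RT → CellTiter-Glo 30 min RT → luminescence.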

[5] = qHTS assay to identify small molecule antagonists of the retinoid-related orphan receptor gamma (ROR-gamma) signaling pathway - cell viability counter screen (AID 1159520; active means well fitted curve in the direction sought with a large enough effect in the repeat runs; an effect the other way counts as inactive or inconclusive; further: nearly all actives have a fitted effect of over 50% in size); conditions: Tet-on RORgamma CHO cells viability, ATP luminescence, 16 h; series mostly up to 92.4 µM
Procedure, shortened: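 Tet-on ROR gamma CHO cells (1,000/well) were plated 4 hr, given compounds in DMSO for 2 hr at 37 C, then induced with 1 uM final doxycycline for 16 hr. Viability was read as ATP by CellTiter-Glo luminescence after 30 min.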

[6] = molecular target: Nuclear receptor ROR-gamma (Homo sapiens) (UniProt P51449); test: qHTS assay to identify small molecule antagonists of the retinoid-related orphan receptor gamma (ROR-gamma) signaling pathway (AID 1159521; active means well fitted curve in the direction sought with a large enough effect in the repeat runs; an effect the other way counts as inactive or inconclusive; further: nearly all actives have a fitted effect of over 50% in size; further: potency means the concentration at half of the fitted maximal effect); conditions: Tet-on RORgamma CHO cells, RORE-luciferase, 16 h; series mostly up to 92.4 µM
Procedure, shortened: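 Tet-on ROR-gamma CHO cells with ROR response element-luciferase reporter; compounds added 2 hr before 1 uM doxycycline induction, then 16 hr at 37 C. Antagonism scored as decreased ONE-Glo luminescence.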

[7] = qHTS assay to identify small molecule agonists of the AP-1 signaling pathway - cell viability counter screen (AID 1159525); conditions: ME-180 AP-1-bla cells viability, ATP luminescence, 5 h; series mostly up to 76.8 µM; further: nearly all actives have a fitted effect of over 55% in size
Procedure, shortened: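 Each titration point was normalised to DMSO and tetra n-octyl ammonium bromide controls. The read was Cell Titer Glo luminescence after 30 min at RT, following 5 h compound exposure of ME-180 AP-1-bla cells at 37 °C.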

[8] = qHTS assay to identify small molecule agonists of the AP-1 signaling pathway (AID 1159526); conditions: ME-180 (cervical carcinoma) AP-1-bla reporter, beta-lactamase FRET ratio, 5 h; series mostly up to 76.8 µM
[9] = molecular target: Retinoic acid receptor RXR-alpha (Homo sapiens) (UniProt P19793); test: qHTS assay to identify small molecule agonists of the RXR signaling pathway (AID 1159527); conditions: HEK293T RXRa-UAS-bla, beta-lactamase ratio, 16 h; series mostly up to 76.8 µM; further: nearly all actives have a fitted effect of over 35% in size
Procedure, shortened: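 GeneBLAzer RXR-alpha-UAS-bla HEK 293T cells in 2% charcoal-stripped FBS medium were exposed to compounds for 16 hr at 37 C in agonist mode. Beta-lactamase reporter read as 460/530 nm FRET ratio after 2 hr substrate loading.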

[10] = qHTS assay to identify small molecule agonists of the RXR signaling pathway - cell viability counter screen (AID 1159529; active means well fitted curve in the direction sought with a large enough effect in the repeat runs; an effect the other way counts as inactive or inconclusive; further: nearly all actives have a fitted effect of over 50% in size); conditions: RXR-alpha-bla HEK293T viability, CellTiter-Glo, 16 h; series mostly up to 76.8 µM
Procedure, shortened: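 RXR-alpha-UAS-bla HEK 293T cells in medium with 2% charcoal-stripped FBS were pre-incubated 5 hr, then compound-treated 16 hr at 37 C. Viability was read by CellTiter-Glo luminescence in the same wells as the beta-lactamase assay, with tetraoctyl ammonium bromide as positive control.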

Chain of Retinoic acid receptor RXR-alpha (Homo sapiens) (P19793 whole entry, looked up): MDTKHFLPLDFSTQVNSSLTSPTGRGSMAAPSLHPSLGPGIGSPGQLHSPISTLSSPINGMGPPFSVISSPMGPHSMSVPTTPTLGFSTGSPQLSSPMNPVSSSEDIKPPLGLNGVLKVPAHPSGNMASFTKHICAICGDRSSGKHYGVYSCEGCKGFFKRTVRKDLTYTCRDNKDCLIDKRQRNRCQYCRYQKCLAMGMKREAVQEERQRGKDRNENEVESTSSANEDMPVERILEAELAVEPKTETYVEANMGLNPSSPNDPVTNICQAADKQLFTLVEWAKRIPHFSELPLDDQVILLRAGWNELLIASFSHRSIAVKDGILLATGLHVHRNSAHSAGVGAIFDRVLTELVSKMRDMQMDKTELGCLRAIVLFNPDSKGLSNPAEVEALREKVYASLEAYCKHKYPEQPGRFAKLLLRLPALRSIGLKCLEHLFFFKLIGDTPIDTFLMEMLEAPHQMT

Structure (SMILES) | outcome [1] | outcome [2] | outcome [3] | outcome [4] | outcome [5] | Potency [6] | outcome [7] | outcome [8] | Potency [9] | Potency [10]
CCOC(=O)OC(C)OC1=C(C(=O)Nc2ccccn2)N(C)S(=O)(=O)c2ccccc21 (stereo not drawn) | inactive | inactive | inactive | inactive | inactive | inactive | inactive | inactive | inactive | inactive
CCOc1c(N2CCOCC2)cnn(C)c1=O | inactive | inactive | inactive | inactive | inactive | inactive | inactive | inactive | inactive | inactive
Cc1ccccc1N=C(N)N=C(N)N | – | inactive | inactive | inactive | inactive | inactive | inactive | inactive | inactive | –
Clc1cc(Cl)cc(Cl)c1 | – | inactive | inactive | inactive | inactive | inactive | inactive | inactive | inactive | inactive
Cc1ccnc(NS(=O)(=O)c2ccc(N)cc2)n1 | – | inactive | inactive | inactive | inactive | inactive | inactive | inactive | inactive | inactive
CCCCOCCOC(=O)CCCCCCCCC(=O)OCCOCCCC | – | inactive | inactive | inactive | inactive | inactive | inactive | inactive | inactive | inactive
O=Cc1cccc(Br)c1 | inactive | inactive | inactive | inactive | inactive | inactive | inactive | inactive | inactive | inactive
Cc1ccc(-c2ccccc2C#N)cc1 | inactive | inactive | inactive | inactive | inactive | inactive | inactive | inactive | inactive | inactive
CC(=O)c1ccc2ccccc2c1 | – | inactive | inactive | inactive | inactive | inactive | inactive | inactive | inactive | inactive
CCCc1nn(C)c2c(=O)[nH]c(-c3cc(S(=O)(=O)N4CCN(C)CC4)ccc3OCC)nc12 | – | inactive | inactive | inactive | inactive | inactive | inactive | inactive | inactive | inactive
CCCCCCC#CC(=O)OC | – | inactive | inactive | inactive | inactive | inactive | inactive | inactive | inactive | inactive
O=C(O)CC(C(=O)O)S(=O)(=O)O (stereo not drawn) | – | inactive | inactive | inactive | inactive | inactive | inactive | inactive | inactive | inactive
CC1=NN(c2cccc(S(=O)(=O)O)c2)C(=O)C1 | – | inactive | inactive | inactive | inactive | inactive | inactive | inactive | inactive | inactive
Cc1cccc(C)c1NC(=O)CC12CCCN1CCC2 | inactive | inactive | inactive | inactive | inactive | inactive | inactive | inactive | inactive | inactive
[K+] | – | inactive | inactive | inactive | inactive | inactive | inactive | inactive | inactive | –
Cc1c(N)c(=O)n(-c2ccccc2)n1C | inactive | inactive | inactive | inactive | inactive | inactive | inactive | inactive | inactive | inactive
CN1CC(=O)N/C1=N/C(=O)Nc1cccc(Cl)c1 | inactive | inactive | inactive | inactive | inactive | inactive | inactive | inactive | inactive | inactive
C=COCC1CCC(COC=C)CC1 (stereo not drawn) | inactive | inactive | inactive | inactive | inactive | inactive | inactive | inactive | inactive | inactive
Nc1ccn([C@@H]2O[C@H](CO)[C@@H](O)C2O)c(=O)n1 (stereo partly drawn) | inactive | inactive | inactive | inactive | inactive | 7.7 µM (active) | inactive | inactive | inactive | inactive
C[N+]12CCC(CC1)C(OC(=O)C(O)(c1ccccc1)c1ccccc1)C2 (stereo not drawn) | inactive | inactive | inactive | inactive | inactive | inactive | inactive | inactive | inactive | inactive
CCC(C)(CCCC(C)C)OC(C)=O (stereo not drawn) | inactive | inactive | inactive | inactive | inactive | inactive | inactive | inactive | inactive | inactive
O=C(O)c1cc(C(=O)O)cc(C(=O)O)c1 | inactive | inactive | inactive | inactive | inactive | inactive | inactive | inactive | inactive | inactive
c1ccc(CCc2ccccc2)cc1 | inactive | inactive | inactive | inactive | inactive | inactive | inactive | inactive | inactive | inactive
